Results published in the supplement of paper PMC10849652.
Targets with a hit are over-represented here; the source holds about 8,800 in all. About 0.5% of all pairs of compound and target were hits. Unmarked numbers belong to inactive results.

How the values were obtained:
Test in all cases: log2 fold change, soluble protein after heating vs DMSO (PISA); higher = thermal stabilisation; K562 lysate, 10 uM; active = over 0.2 and 3.5 SD of the protein, either way, in both replicates (recomputed)
nilotinib = compound: Cc1cn(-c2cc(NC(=O)c3ccc(C)c(Nc4nccc(-c5cccnc5)n4)c3)cc(C(F)(F)F)c2)cn1 [nilotinib]
How it was run: (§1)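 K562 pellets were dounce-homogenised in PBS pH 7.4 containing 1 mM MgCl2, and the crude extract, at 1 mg/mL protein, was exposed to 10 μM compound for 30 min. Aliquots were heated for 3 min across 48°C-58°C, pooled, brought to 0.5% NP-40 at 4°C and spun at 21,000xg for 90 min, with the supernatant taken as soluble protein. TMTpro 16plex LC-MS/MS with equalised channel sums quantified that protein. Values are log-two fold changes in thermal stability relative to solvent controls, taken from duplicates.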

[1] = compound: Cc1nc(Nc2n[nH]c3c2CN(C(=O)N[C@H](CN(C)C)c2ccccc2)C3(C)C)c2sccc2n1
How it was run: as §1

dasatinib = compound: Cc1nc(Nc2ncc(C(=O)Nc3c(C)cccc3Cl)s2)cc(N2CCN(CCO)CC2)n1 [dasatinib]
How it was run: as §1

[2] = compound: Cc1ncc(-c2ccnc(Nc3ccc(S(C)(=O)=O)cc3)n2)n1C(C)C
How it was run: as §1

[3] = compound: Cn1cc(-c2ccc3c(c2)CCN3C(=O)Cc2cccc(C(F)(F)F)c2)c2c(N)ncnc21
How it was run: as §1

quisinostat = compound: Cn1cc(CNCC2CCN(c3ncc(C(=O)NO)cn3)CC2)c2ccccc21 [quisinostat]
How it was run: as §1

tipifarnib = compound: Cn1cncc1[C@@](N)(c1ccc(Cl)cc1)c1ccc2c(c1)c(-c1cccc(Cl)c1)cc(=O)n2C [tipifarnib]
How it was run: as §1

[4] = compound: NC(=O)Nc1cc(-c2cccc(F)c2)sc1C(=O)N[C@H]1CCCNC1
How it was run: as §1

[5] = compound: NC(=O)c1cnc(N[C@@H]2CCCC[C@@H]2N)nc1Nc1cccc(-n2nccn2)c1
How it was run: as §1

[6] = compound: NC1(c2ccc(-c3nc4ccn5c(=O)[nH]nc5c4cc3-c3ccccc3)cc2)CCC1
How it was run: as §1

Sequence of UniProt Q92562 (Q92562 whole entry, looked up): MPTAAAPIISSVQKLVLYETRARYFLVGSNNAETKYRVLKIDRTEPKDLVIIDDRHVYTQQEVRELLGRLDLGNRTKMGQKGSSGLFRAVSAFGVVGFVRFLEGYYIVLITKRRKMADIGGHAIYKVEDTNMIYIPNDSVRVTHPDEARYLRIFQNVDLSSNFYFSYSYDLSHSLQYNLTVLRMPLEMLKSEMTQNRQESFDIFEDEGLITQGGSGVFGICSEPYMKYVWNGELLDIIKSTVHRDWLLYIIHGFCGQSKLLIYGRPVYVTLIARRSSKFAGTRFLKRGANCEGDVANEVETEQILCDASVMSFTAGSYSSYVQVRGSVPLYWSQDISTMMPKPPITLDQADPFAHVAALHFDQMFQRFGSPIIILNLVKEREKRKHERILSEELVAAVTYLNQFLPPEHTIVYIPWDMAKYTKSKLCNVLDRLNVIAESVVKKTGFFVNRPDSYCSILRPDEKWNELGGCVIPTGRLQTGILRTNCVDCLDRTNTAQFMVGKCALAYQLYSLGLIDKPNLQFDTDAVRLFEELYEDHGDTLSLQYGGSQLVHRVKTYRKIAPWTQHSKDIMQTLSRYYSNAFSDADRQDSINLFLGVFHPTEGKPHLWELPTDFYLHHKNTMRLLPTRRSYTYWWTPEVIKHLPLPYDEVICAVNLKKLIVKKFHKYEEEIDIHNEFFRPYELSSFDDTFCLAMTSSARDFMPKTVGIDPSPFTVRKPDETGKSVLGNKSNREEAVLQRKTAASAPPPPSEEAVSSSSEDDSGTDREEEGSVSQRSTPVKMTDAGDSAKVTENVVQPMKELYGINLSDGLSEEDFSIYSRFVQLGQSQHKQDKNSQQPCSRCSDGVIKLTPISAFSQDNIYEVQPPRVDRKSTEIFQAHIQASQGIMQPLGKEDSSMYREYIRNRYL
Sequence of UniProt Q10471 (Q10471 whole entry, looked up): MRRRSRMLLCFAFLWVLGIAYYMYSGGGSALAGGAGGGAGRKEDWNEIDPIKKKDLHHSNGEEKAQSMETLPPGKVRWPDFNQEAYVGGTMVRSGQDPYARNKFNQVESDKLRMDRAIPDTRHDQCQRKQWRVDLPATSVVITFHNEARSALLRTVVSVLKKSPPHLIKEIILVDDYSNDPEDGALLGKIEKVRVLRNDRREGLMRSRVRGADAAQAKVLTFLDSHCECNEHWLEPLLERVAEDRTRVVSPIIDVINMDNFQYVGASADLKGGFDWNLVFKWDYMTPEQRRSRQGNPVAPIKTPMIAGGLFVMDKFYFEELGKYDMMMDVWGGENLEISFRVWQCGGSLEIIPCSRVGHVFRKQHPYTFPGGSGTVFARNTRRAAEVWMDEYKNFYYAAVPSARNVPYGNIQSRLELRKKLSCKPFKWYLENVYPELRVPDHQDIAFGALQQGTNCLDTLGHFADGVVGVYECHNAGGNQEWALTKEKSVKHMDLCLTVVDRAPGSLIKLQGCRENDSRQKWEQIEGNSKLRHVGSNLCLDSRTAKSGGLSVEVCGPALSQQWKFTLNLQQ
Sequence of UniProt O75477 (O75477 whole entry, looked up): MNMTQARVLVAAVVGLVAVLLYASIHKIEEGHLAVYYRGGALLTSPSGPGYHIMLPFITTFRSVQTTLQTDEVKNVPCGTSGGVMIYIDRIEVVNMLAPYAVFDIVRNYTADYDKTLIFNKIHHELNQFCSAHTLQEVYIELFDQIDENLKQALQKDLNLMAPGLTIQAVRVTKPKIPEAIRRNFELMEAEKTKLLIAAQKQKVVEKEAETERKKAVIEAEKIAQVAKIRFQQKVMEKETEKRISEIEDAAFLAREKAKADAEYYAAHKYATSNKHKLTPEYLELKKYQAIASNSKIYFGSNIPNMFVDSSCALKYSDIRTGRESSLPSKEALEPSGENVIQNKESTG
Sequence of UniProt A6NHQ2 (A6NHQ2 whole entry, looked up): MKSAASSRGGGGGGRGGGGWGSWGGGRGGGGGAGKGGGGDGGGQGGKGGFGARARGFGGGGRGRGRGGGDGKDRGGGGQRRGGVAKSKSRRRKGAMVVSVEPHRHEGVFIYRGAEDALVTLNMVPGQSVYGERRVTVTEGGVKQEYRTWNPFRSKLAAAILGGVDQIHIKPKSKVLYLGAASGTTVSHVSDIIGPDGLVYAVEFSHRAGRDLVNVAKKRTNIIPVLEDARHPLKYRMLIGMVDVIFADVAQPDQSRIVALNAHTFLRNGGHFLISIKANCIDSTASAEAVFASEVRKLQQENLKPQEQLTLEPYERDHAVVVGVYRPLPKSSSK
Sequence of UniProt Q9NX74 (Q9NX74 whole entry, looked up): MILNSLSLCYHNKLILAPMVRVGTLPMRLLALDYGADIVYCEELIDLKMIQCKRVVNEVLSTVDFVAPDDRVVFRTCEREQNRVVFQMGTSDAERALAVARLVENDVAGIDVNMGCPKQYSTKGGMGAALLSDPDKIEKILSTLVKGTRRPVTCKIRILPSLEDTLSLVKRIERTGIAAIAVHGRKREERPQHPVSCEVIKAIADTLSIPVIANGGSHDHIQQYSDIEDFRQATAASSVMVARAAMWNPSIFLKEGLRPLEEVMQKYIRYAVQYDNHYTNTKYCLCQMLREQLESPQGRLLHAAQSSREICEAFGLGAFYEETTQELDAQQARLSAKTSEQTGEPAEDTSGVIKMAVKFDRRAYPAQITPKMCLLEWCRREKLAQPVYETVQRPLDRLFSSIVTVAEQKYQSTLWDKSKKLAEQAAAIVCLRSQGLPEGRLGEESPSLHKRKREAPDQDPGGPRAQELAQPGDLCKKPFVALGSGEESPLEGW
Sequence of UniProt Q96KP1 (Q96KP1 whole entry, looked up): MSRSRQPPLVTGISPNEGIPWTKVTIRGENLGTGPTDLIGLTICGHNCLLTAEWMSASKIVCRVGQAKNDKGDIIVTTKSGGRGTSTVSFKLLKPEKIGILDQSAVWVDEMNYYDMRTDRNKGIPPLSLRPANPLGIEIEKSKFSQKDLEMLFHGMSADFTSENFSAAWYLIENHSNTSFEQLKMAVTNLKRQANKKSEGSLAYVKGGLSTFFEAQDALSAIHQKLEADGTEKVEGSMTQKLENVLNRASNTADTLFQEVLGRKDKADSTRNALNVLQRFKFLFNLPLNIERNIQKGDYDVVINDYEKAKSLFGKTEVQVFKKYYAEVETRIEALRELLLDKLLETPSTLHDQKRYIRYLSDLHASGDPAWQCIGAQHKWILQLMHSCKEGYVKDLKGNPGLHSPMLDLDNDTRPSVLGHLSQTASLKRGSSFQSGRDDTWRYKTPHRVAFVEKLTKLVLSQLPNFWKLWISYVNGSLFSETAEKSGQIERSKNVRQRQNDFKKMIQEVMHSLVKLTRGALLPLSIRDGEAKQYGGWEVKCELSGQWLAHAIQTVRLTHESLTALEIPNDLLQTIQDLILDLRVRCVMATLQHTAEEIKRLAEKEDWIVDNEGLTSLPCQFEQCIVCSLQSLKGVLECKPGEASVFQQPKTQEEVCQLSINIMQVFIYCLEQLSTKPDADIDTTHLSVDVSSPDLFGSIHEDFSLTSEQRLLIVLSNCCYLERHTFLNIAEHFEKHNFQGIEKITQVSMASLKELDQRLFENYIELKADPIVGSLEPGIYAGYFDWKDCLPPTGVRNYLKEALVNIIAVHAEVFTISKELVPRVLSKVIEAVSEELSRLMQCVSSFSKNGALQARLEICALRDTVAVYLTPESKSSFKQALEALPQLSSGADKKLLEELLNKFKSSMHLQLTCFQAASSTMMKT
Sequence of UniProt Q9GZT9 (Q9GZT9 whole entry, looked up): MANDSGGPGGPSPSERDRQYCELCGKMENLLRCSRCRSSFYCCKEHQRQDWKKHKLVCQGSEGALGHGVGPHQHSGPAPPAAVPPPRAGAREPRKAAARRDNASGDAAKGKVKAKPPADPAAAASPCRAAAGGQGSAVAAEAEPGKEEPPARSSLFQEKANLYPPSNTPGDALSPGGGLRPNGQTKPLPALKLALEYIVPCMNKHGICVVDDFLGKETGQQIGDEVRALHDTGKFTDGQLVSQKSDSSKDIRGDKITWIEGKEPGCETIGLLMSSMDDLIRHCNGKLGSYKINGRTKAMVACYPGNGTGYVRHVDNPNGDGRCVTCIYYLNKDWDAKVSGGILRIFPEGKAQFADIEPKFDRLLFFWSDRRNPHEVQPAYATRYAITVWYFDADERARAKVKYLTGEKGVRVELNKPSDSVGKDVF
Sequence of UniProt O75521 (O75521 whole entry, looked up): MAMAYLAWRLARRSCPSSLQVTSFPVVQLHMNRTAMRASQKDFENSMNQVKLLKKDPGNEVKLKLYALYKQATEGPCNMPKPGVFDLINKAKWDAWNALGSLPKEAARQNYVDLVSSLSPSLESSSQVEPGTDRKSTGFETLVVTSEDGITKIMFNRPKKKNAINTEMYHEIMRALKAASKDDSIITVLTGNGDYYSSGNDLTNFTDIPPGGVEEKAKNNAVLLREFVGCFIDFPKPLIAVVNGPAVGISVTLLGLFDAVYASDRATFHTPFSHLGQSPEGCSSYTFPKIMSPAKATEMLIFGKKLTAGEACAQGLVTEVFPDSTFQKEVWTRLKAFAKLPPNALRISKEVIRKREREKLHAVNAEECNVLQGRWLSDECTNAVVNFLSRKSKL
Sequence of UniProt Q9NRY5 (Q9NRY5 whole entry, looked up): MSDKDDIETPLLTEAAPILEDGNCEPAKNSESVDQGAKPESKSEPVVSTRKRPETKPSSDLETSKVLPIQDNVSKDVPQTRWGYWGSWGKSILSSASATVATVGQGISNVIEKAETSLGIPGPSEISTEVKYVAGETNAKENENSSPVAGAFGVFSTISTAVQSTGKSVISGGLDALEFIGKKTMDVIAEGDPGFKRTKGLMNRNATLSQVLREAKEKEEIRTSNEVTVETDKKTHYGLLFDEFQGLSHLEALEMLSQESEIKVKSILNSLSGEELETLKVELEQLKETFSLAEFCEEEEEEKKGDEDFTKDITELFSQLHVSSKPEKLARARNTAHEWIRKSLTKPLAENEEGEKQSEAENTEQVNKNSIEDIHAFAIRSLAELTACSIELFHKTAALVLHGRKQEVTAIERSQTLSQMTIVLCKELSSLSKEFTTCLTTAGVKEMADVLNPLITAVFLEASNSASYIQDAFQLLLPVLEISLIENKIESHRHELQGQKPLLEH

Target	log2 fold change (nilotinib)	log2 fold change [1]	log2 fold change (dasatinib)	log2 fold change [2]	log2 fold change [3]	log2 fold change (quisinostat)	log2 fold change (tipifarnib)	log2 fold change [4]	log2 fold change [5]	log2 fold change [6]
GIPC3 (UniProt Q8TF64)	0.183	-0.602 (active)	-0.071	0.097	-0.009	-0.309	-0.067	0.134	0.045	0.016
ECI2 (UniProt O75521)	0.085	-0.013	0.029	0.017	-0.01	0.023	-0.071	-0.027	-0.019	-0.022
GCDH (UniProt Q92947)	-0.018	-0.129	0.024	-0.033	-0.022	-0.05	-0.018	-0.07	-0.021	-0.044
ERLIN1 (UniProt O75477)	0.011	-0.031	-0.01	-0.034	0.033	0.107	0.049	-0.047	-0.009	0.035
EXOC2 (UniProt Q96KP1)	0.009	0.018	-0.041	-0.009	0.022	-0.088	-0.022	0.062	-0.003	-0.029
FIG4 (UniProt Q92562)	-0.02	0.144	-0.007	0.08	0.145	0.077	-0.038	0.013	-0.066	0.06
FDFT1 (UniProt P37268)	0.032	-0.048	-0.012	-0.037	-0.008	-0.014	-0.053	0.005	0.042	-0.025
EEF1A1, A0A087WVQ9	0.124	0.012	0.006	0.044	0.002	-0.025	-0.001	0.024	0.013	0.016
FAU (UniProt E9PR30)	0.006	0.001	-0.018	0.005	0.052	0.002	0.046	-0.055	0	-0.058
FREM2 (UniProt Q5SZK8)	-0.108	0.041	-0.071	-0.113	-0.014	-0.223	-0.168	0.048	0.059	0.04
GALNT2 (UniProt Q10471)	-0.02	-0.054	0.003	0.008	0.008	0.081	-0.067	-0.004	-0.002	-0.031
FHOD1 (UniProt Q9Y613)	0.005	0.017	-0.05	-0.007	0.002	0.017	-0.017	0.039	0.014	0.023
GGA2 (UniProt Q9UJY4)	-0.028	-0.047	-0.043	0	0.032	-0.022	-0.003	0.066	0.043	0.001
DUS2 (UniProt Q9NX74)	0.021	-0.035	0.037	0.011	-0.024	0.088	-0.019	0	0.014	-0.045
DYRK1A (UniProt Q13627)	-0.018	0.062	-0.021	0.031	0.033	-0.026	-0.06	0.072	-0.01	-0.013
GATAD2A isoform 3 (UniProt Q86YP4)	0.041	0.001	0.006	-0.009	0.001	-0.074	-0.009	0.032	0.002	-0.024
FBLL1 (UniProt A6NHQ2)	0.006	-0.015	-0.048	-0.101	0	-0.07	-0.009	0.026	-0.037	0
FAM114A2 (UniProt Q9NRY5)	0.152	0.053	-0.028	0.031	0.002	0.02	-0.231	0	0.009	-0.071
EGLN1 (UniProt Q9GZT9)	0.006	0.007	-0.045	-0.066	0.03	-0.048	-0.05	0.044	0.039	0.006
DUS3L (UniProt Q96G46)	0.008	-0.022	-0.019	-0.014	0.004	-0.098	-0.017	0.026	0	-0.021
GART (UniProt P22102)	-0.006	-0.024	-0.022	-0.011	0.01	0.025	0.011	0.015	0.007	0.006
FDX2 (UniProt Q6P4F2)	0.135	-0.025	0.058	-0.067	-0.006	-0.068	0.096	0.05	-0.068	0.052
ENO1, A0A2R8YEM5	-0.021	-0.017	-0.013	0.002	-0.021	-0.005	0.053	-0.026	0.002	-0.008
FBXO30 (UniProt Q8TB52)	0.015	-0.032	0.012	0.067	0.02	0.001	0.012	-0.008	-0.017	0.005
EPRS (UniProt P07814)	0.005	-0.002	-0.039	-0.01	0.039	0	0.011	0.039	0.002	-0.026
